# Measured values published in the supplement of paper PMC10849652.
# The full data set covers some 8,800 targets. This sample favours those with a hit. About 0.5% of all pairs of compound and target were hits. A number with no mark means an inactive call.
# Columns and labels:
# Assay in all cases: log2 fold change, soluble protein after heating vs DMSO (PISA); higher = thermal stabilisation; K562 lysate, 10 uM; active = over 0.2 and 3.5 SD of the protein, either way, in both replicates (recomputed)
# [1] = compound: CCCS(=O)(=O)Nc1ccc(F)c(C(=O)c2c[nH]c3ncc(-c4ccc(Cl)cc4)cc23)c1F [vemurafenib]
# Summary of the method: (§1)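 Pellets of K562 cells were dounce-homogenised in PBS pH 7.4 with 1 mM MgCl2, and the crude extract was held at 1 mg/mL protein for a 30 min treatment with 10 μM compound. Aliquots were heated for 3 min over 48°C-58°C and pooled before NP-40 was added to 0.5% at 4°C. The supernatant from 21,000xg for 90 min was quantified by TMTpro 16plex LC-MS/MS with channel sums equalised. Values are reported from duplicates as log-two fold change in thermal stability relative to solvent controls.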
# [2] = compound: CCCS(=O)(=O)Nc1ccc(F)c(C(=O)c2c[nH]c3ncc(Cl)cc23)c1F
# Summary of the method: as §1
# [3] = compound: CCN(CCCOc1ccc2c(Nc3cc(CC(=O)Nc4cccc(F)c4)[nH]n3)ncnc2c1)CCOP(=O)(O)O [barasertib]
# Summary of the method: as §1
# [4] = compound: CC[C@@H]1C(=O)N(C)c2cnc(Nc3ccc(C(=O)NC4CCN(C)CC4)cc3OC)nc2N1C1CCCC1
# Summary of the method: as §1
# [5] = compound: CC[C@@H]1C(=O)N(C)c2cnc(Nc3ccc(C(=O)N[C@H]4CC[C@H](N5CCN(CC6CC6)CC5)CC4)cc3OC)nc2N1C(C)C [volasertib]
# Summary of the method: as §1
# [6] = compound: CCn1c(C(=O)N(C2CC2)C2CC2)cc2c3c(ncn3C)c(Nc3cc(C)n(C)n3)nc21
# Summary of the method: as §1
# [7] = compound: CCn1cc(-c2ccnc3[nH]c(-c4cccc(CN(C)C)c4)cc23)c(-c2ccc(NC(=O)N(C)C)cc2)n1
# Summary of the method: as §1
# [8] = compound: CN1CCC(CNc2ccc3ncc(-c4cccc(OC(F)(F)F)c4)n3n2)CC1
# Summary of the method: as §1
# [9] = compound: CN1CCN(CCOc2cc(OC3CCOCC3)c3c(Nc4c(Cl)ccc5c4OCO5)ncnc3c2)CC1 [saracatinib]
# Summary of the method: as §1
# [10] = compound: CN1CCN(c2nc(C3=C(c4c[nH]c5ccccc45)C(=O)NC3=O)c3ccccc3n2)CC1 [sotrastaurin]
# Summary of the method: as §1
# Sequence of UniProt O95714 (O95714 whole entry, looked up): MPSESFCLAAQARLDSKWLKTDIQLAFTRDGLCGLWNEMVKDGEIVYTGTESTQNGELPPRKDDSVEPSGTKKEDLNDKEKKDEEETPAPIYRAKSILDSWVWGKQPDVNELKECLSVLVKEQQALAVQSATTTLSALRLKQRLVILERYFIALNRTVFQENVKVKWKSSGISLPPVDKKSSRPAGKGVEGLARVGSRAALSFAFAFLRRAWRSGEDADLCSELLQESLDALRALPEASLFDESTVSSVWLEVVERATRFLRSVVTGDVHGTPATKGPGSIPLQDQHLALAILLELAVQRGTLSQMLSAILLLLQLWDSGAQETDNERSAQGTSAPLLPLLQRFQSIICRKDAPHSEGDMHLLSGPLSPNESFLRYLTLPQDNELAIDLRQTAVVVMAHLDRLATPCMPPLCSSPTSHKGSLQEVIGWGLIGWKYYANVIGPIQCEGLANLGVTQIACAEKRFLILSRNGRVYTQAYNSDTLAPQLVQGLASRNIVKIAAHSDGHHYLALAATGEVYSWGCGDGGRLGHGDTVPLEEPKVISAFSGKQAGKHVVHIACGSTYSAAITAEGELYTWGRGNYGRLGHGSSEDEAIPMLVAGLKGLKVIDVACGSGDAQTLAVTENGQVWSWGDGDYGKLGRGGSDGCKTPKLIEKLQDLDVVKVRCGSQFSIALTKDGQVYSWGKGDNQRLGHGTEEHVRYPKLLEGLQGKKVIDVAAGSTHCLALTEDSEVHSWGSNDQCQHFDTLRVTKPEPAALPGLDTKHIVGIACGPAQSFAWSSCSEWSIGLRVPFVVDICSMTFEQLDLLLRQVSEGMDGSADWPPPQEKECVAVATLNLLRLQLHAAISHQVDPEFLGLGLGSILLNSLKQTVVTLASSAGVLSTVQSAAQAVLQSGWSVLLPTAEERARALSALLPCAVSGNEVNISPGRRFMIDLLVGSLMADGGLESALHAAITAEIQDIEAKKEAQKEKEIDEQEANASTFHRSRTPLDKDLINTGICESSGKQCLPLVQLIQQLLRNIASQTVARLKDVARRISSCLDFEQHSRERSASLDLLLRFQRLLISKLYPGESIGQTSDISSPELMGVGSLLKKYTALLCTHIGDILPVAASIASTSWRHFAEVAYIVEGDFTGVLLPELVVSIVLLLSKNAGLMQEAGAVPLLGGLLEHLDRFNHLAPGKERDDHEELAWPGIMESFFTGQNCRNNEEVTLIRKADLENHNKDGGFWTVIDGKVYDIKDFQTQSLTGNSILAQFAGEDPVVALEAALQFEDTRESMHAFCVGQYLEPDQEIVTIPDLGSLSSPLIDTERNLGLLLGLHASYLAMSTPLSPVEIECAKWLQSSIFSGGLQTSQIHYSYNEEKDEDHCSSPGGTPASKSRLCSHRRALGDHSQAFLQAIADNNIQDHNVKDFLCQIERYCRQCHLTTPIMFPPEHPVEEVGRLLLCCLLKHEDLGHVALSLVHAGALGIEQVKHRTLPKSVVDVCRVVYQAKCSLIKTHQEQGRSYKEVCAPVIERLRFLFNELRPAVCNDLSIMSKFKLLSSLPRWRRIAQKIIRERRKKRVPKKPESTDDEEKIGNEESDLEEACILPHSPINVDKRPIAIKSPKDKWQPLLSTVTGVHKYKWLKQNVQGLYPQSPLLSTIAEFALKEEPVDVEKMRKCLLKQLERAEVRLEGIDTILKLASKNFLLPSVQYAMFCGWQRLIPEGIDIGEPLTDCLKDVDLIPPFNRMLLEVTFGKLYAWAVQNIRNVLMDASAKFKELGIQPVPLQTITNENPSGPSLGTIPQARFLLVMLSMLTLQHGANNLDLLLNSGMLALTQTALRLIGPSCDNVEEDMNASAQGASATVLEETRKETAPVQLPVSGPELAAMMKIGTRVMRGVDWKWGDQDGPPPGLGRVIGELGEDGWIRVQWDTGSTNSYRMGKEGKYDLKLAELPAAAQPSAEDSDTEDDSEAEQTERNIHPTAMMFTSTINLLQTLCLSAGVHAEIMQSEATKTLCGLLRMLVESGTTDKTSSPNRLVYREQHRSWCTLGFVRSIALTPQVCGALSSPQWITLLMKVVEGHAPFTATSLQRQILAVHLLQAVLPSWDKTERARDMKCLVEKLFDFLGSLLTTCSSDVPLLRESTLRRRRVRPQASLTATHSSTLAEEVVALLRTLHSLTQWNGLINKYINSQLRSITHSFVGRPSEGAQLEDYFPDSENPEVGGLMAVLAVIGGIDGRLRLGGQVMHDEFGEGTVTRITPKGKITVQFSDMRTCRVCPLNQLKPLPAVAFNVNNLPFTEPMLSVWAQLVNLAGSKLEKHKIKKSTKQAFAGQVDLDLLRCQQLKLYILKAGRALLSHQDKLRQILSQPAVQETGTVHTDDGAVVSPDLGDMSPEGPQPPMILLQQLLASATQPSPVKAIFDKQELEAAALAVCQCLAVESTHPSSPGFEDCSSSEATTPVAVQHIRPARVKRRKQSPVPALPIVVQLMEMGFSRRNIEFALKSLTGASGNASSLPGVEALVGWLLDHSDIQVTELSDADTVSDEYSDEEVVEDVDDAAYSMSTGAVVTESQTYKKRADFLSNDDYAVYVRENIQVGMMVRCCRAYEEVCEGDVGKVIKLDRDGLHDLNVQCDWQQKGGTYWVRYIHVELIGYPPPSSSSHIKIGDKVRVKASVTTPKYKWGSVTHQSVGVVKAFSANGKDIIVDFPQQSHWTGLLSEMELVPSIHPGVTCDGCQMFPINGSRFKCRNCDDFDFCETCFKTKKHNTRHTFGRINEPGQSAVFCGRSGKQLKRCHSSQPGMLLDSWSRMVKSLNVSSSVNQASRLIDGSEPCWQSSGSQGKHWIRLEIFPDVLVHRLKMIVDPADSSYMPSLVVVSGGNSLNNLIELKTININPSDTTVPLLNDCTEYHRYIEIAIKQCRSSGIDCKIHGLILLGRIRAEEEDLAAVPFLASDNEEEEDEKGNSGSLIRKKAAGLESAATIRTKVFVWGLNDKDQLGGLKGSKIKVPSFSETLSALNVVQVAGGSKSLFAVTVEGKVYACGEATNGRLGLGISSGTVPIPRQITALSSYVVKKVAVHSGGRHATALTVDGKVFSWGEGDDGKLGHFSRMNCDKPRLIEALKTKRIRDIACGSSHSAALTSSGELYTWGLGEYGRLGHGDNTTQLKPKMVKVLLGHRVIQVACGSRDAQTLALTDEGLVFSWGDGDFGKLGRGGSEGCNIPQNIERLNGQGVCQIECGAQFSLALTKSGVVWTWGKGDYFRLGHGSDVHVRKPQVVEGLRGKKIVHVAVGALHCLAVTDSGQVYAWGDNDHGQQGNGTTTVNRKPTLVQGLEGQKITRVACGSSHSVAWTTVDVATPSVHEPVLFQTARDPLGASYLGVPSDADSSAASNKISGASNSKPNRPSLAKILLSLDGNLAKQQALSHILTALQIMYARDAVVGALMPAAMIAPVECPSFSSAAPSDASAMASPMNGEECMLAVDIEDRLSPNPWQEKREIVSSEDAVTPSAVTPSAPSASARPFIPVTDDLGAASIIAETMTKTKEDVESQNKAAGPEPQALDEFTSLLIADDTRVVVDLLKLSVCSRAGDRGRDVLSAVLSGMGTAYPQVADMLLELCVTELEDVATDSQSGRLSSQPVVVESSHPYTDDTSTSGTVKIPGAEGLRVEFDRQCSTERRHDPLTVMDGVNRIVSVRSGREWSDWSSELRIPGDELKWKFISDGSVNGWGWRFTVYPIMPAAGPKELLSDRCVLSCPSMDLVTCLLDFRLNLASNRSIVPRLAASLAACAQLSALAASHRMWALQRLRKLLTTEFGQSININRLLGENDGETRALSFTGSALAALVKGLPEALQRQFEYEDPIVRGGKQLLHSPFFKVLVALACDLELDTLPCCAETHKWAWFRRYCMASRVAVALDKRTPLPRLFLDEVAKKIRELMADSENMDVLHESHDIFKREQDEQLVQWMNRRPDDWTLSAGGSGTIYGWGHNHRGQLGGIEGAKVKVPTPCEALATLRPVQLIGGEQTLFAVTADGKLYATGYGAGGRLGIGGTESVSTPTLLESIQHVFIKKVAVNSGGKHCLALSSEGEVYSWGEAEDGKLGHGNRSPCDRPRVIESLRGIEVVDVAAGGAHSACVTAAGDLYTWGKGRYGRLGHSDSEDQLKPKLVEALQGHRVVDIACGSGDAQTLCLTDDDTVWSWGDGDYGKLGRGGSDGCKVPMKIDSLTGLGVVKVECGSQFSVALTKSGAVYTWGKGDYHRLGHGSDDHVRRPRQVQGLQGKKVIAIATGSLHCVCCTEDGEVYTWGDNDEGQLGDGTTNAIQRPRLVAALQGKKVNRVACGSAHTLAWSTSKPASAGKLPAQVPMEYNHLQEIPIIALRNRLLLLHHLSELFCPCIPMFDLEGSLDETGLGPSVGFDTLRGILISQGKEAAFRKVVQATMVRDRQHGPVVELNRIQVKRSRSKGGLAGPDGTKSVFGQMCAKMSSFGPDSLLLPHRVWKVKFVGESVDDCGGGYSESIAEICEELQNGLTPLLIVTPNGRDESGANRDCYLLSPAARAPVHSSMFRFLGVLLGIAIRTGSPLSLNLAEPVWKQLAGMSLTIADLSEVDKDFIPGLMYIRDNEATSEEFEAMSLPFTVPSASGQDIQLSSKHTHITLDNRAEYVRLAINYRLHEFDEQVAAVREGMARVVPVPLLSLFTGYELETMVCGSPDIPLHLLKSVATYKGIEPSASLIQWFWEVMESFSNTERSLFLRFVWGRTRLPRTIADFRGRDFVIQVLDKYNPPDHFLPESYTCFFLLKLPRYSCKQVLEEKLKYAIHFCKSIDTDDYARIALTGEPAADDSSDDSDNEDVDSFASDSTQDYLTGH
# Sequence of UniProt P36969 (P36969 whole entry, looked up): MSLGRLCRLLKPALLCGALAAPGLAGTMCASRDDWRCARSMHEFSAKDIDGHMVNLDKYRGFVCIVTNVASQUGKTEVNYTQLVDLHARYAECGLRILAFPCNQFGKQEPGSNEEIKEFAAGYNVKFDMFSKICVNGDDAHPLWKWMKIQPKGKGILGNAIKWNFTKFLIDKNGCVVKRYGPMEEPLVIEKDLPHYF
# Sequence of UniProt Q01628 (Q01628 whole entry, looked up): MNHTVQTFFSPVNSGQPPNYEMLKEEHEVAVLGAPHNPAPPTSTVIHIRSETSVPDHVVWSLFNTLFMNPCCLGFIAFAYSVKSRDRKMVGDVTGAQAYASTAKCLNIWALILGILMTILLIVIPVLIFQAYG
Target,log2 fold change [1],log2 fold change [2],log2 fold change [3],log2 fold change [4],log2 fold change [5],log2 fold change [6],log2 fold change [7],log2 fold change [8],log2 fold change [9],log2 fold change [10]
HAUS6 (UniProt Q7Z4H7),0.004,0.092,0.025,0.012,-0.068,0.015,-0.063,0.014,0.01,0.022
INTS5 (UniProt Q6P9B9),0.052,-0.167,0.044,0.042,0.223,0.023,0.029,-0.072,0.069,-0.092
IGF2BP3 (UniProt O00425),0.024,0.006,0.016,-0.106,-0.025,-0.016,-0.062,-0.022,0.026,0.011
GSK3B isoform 2 (UniProt P49841),-0.009,0.038,0.026,-0.015,-0.093,-0.011,-0.013,0.096,-0.049,0.601
HIST2H2BC (UniProt Q6DN03),-0.261,0.026,-0.029,-0.05,0.013,0.033,0.291 (active),-0.024,0,-0.01
GOLGA6B (UniProt A6NDN3),0.015,-0.003,0.2,0.149,-0.006,0.078,-0.086,0.102,0.101,-0.004
GTF2I (UniProt P78347),-0.004,0.031,0.034,-0.055,-0.036,0.005,-0.054,-0.033,0.014,0.01
HNRNPUL1 (UniProt Q9BUJ2),-0.042,0.005,-0.004,-0.032,0.005,0.034,0.017,0.019,0.041,0.014
ILK (UniProt Q13418),0.029,-0.024,0.059,-0.03,-0.072,0.016,-0.034,-0.019,0.011,-0.002
HLTF (UniProt Q14527),-0.008,-0.044,0.077,-0.002,-0.043,0.028,-0.024,0.073,0.004,0.017
KBTBD4 isoform 2 (UniProt Q9NVX7),0,0.021,0.013,0.063,-0.022,0.031,-0.04,-0.032,0.086,0.032
IFITM3 (UniProt Q01628),-0.046,0.079,0.342,-0.06,-0.025,0.026,-0.11,0.112,-0.041,0.052
GSTP1 (UniProt P09211),-0.007,-0.017,0.008,0.003,0.034,0.324 (active),-0.059,0.021,0,-0.002
GOLGA1 (UniProt Q92805),0.081,0.086,0,0.007,0.121,-0.061,-0.019,-0.04,-0.031,0.071
HSPA8 (UniProt P11142),-0.024,0.003,-0.035,-0.031,-0.003,0.002,-0.005,0.014,-0.001,0.004
KDM1A (UniProt O60341),0.021,0.004,0.014,-0.011,-0.046,-0.011,-0.065,-0.016,-0.001,0.005
HERC2 (UniProt O95714),0.034,0.004,0.038,-0.038,-0.01,0.039,0.032,-0.021,0.037,0.047
"HDLBP, A0A024R4E5",0.008,0.024,-0.017,0.016,-0.04,0.011,-0.018,-0.008,-0.002,0.004
HAUS3 (UniProt Q68CZ6),0.012,0.024,0.006,-0.029,-0.048,0.002,-0.035,-0.065,-0.016,0.01
KBTBD2 (UniProt Q8IY47),-0.035,0.006,0.022,-0.018,0.013,-0.181,-0.166,0.06,0.031,-0.03
IARS (UniProt P41252),0.004,0.011,0.026,-0.086,-0.079,0.048,0.044,-0.111,0.006,0.014
GPX4 (UniProt P36969),-0.003,0.025,-0.002,-0.068,-0.038,0.013,0.027,-0.079,0.02,0.012
HECTD3 (UniProt Q5T447),-0.046,0.007,-0.039,-0.022,-0.024,0.018,-0.004,-0.027,0.032,0.027
IL18R1 (UniProt Q13478),0.074,-0.026,0.061,0.087,0.044,-0.184,-0.284,0.085,0.023,-0.064
HMGCS1 (UniProt Q01581),0.008,-0.009,-0.038,-0.003,-0.017,0.014,-0.005,0.009,0.004,-0.014
HSPA8 (UniProt E9PK54),-0.047,0.014,-0.113,-0.071,-0.056,0.08,-0.144,0.052,0.108,0.028
GON4L (UniProt Q3T8J9),0,0.054,0.097,-0.064,-0.018,0.02,-0.104,-0.027,-0.019,0.016
GMDS (UniProt O60547),0.057,0.012,0.027,-0.088,-0.034,-0.023,0.019,0.042,-0.033,0.019
GTF3C5 isoform 3 (UniProt Q9Y5Q8),0.024,0.009,-0.011,0.006,-0.018,0.051,-0.025,0.017,0.031,-0.033
